Data on 39 compounds can be found in PubChem BioAssay (Tox21).

The target of experiment [1] is Cytochrome P450 2C9 (Homo sapiens) (UniProt P11712). As to the kind of experiment: Cytochrome P450 Family 2 Subfamily C Member 9 (CYP2C9) small molecule antagonists: luciferase reporter qHTS assay (AID 1671198). Also: potency is read from the fitted curve at half-maximal effect. As to activity change, negative = inhibition: series mostly up to about 120 µM. The gist of the method: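 CYP2C9 activity was measured with a P450-Glo proluciferin substrate. Enzyme–substrate mix was held with compound for 10 min at room temperature, then NADPH regeneration solution was added for 1 h at 37C. Luciferin product was read as luminescence.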
For orientation: A reporter such as luciferase makes a cellular process visible.

In experiment [2] the target is Voltage-gated inwardly rectifying potassium channel KCNH2 (Homo sapiens) (UniProt Q12809). As to the kind of experiment: Human Ether-a-go-go-Related Gene (hERG) channel small molecule antagonists: fluorescence cell-based qHTS assay (AID 1671200).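 Also: hERG-expressing U2OS cells given a thallium stimulus after FluxOR II dye loading; series mostly up to about 77 µM.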 The gist of the method:
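Kinetic two-minute fluorescence traces, sampled at 1 s, were collected following thallium stimulus of U2OS cells (1000 per well) that had been cultured overnight at 37 C and loaded with FluxOR II.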
On the technique in general: hERG is a cardiac potassium channel; its block is linked to QT prolongation.

The target in experiment [3] is Cytochrome P450 3A4 (Homo sapiens) (UniProt P08684). As to the kind of experiment: Cytochrome P450 Family 3 Subfamily A Member 4 (CYP3A4) small molecule antagonists: luciferase reporter qHTS assay (AID 1671201). Also: potency is read from the fitted curve at half-maximal effect. As to activity change, negative = inhibition: series mostly up to about 120 µM. In a few lines: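 Proluciferin-to-luciferin conversion by CYP3A4, NADPH-regenerated, 1 h RT; luminescence read as RLU. Ketoconazole as control.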
Experiment [4] has as its target Cytochrome P450 1A2 (Homo sapiens) (UniProt P05177). In words: Cytochrome P450 Family 1 Subfamily A Member 2 (CYP1A2) small molecule antagonists: luciferase reporter qHTS assay (AID 1671199). Also: potency is read from the fitted curve at half-maximal effect. As to activity change, negative = inhibition: series mostly up to about 120 µM. In a few lines:
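P450-Glo CYP1A2, 1536-well qHTS: enzyme/proluciferin substrate + cpd (DMSO), 10 min RT; NADPH regen, 1 h RT; detection reagent, 20 min; luminescence, RLU.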

Where “and” joins values, the source holds several entries; their conditions need not be identical. Equal values may be shown once. Inconclusive results are not listed. Values without a mark were called inactive. Calls of active or inactive are those of the source. Calls follow the shape of the dose curve; as a rule, active = well fitted curve in the direction sought with a large enough effect in the repeat runs; inconclusive = weak or mixed curves; inactive = no such curve, though single readings can be large; an effect the other way counts as inactive or inconclusive.
% is scaled to controls: 0 for no effect and ±100 for the full control effect.
Also: nearly all actives have a fitted effect of over 50% in size.

Sequence of Voltage-gated inwardly rectifying potassium channel KCNH2 (Homo sapiens) (Q12809 whole entry, looked up): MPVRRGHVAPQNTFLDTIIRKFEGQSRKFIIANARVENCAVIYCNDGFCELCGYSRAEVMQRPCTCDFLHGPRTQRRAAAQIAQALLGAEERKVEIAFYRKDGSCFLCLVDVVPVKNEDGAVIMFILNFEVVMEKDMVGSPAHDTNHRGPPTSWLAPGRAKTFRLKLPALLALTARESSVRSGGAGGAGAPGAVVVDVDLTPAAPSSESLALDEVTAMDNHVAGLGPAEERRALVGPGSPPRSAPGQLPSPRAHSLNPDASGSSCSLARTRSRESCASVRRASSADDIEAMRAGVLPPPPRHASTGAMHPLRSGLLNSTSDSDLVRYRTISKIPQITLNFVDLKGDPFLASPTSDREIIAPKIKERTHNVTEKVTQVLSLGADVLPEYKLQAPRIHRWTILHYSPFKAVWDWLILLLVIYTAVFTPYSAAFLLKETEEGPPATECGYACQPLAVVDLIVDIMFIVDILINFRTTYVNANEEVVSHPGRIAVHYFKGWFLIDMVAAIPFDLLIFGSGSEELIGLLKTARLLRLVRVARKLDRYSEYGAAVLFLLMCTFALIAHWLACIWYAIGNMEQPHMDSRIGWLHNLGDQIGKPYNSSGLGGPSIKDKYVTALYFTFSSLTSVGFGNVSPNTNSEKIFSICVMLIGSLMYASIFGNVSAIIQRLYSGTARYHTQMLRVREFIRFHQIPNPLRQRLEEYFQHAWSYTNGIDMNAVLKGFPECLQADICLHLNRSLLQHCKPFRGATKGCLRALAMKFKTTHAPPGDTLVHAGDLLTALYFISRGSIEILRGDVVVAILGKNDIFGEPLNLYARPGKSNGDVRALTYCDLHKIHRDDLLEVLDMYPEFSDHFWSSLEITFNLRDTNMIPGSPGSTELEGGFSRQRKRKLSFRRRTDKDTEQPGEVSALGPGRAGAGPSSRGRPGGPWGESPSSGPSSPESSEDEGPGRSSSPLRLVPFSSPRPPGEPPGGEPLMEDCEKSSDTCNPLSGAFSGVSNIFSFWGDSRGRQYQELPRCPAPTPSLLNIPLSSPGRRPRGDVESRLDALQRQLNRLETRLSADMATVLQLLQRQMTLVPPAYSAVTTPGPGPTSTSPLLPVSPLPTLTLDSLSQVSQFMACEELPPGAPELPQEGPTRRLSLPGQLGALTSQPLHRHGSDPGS
Sequence of Cytochrome P450 3A4 (Homo sapiens) (P08684 whole entry, looked up): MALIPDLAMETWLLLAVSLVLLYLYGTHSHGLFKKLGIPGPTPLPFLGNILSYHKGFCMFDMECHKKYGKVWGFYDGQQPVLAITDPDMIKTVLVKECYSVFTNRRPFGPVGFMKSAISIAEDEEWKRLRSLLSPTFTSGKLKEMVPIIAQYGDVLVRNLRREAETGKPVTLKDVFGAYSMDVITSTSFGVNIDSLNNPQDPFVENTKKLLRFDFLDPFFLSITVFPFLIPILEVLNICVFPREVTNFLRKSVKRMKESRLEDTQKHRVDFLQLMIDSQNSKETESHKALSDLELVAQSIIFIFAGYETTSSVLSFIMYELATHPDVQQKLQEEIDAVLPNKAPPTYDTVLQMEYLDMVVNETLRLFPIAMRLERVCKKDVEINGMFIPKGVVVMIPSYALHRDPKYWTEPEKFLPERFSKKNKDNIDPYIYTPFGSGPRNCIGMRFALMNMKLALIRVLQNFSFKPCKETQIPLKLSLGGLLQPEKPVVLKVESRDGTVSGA
Sequence of Cytochrome P450 2C9 (Homo sapiens) (P11712 whole entry, looked up): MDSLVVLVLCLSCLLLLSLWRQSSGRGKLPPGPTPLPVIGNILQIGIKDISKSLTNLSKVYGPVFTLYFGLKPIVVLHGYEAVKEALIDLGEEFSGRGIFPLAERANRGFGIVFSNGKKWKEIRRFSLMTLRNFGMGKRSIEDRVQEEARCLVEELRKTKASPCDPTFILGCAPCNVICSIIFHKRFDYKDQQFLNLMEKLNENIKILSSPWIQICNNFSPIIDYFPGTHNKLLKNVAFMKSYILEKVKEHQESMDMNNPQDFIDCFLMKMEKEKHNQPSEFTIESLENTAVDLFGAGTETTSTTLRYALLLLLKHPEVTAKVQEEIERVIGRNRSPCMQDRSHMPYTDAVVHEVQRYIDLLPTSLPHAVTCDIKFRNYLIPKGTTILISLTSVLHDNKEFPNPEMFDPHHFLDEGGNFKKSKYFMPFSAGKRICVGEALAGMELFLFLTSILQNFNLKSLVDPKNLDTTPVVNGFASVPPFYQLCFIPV
Sequence of Cytochrome P450 1A2 (Homo sapiens) (P05177 whole entry, looked up): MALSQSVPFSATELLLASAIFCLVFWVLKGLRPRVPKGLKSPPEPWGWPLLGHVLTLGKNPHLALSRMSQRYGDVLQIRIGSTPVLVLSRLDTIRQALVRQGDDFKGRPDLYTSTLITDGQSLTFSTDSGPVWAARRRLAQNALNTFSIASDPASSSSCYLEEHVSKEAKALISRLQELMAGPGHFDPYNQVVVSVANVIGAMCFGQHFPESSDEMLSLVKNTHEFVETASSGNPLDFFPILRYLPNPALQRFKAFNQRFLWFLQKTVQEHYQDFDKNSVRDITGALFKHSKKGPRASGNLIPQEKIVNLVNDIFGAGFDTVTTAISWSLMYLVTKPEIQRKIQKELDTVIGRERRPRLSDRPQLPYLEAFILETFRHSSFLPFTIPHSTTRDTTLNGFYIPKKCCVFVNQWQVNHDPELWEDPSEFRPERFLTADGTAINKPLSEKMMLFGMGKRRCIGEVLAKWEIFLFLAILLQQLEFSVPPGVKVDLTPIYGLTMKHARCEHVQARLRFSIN

As for `CC(C)(C)C1CCC(=O)CC1`, the Potency result in experiment [1], in experiment [2] and in experiment [3] was “inactive” in each case.

Take `CCO[C@@H]1O[C@H](C(COCc2ccccc2)OCc2ccccc2)[C@H](OCc2ccccc2)[C@H]1O` (stereo not given in full): the Potency entry in experiment [4] and in experiment [2] was “inactive” each time.

As for `C=CC(C)(CCC=C(C)C)OC=O` (stereo not given), the Potency was 35.6 µM (active) in experiment [1] and 31.7 µM (active) in experiment [3]. Besides, the Potency result in experiment [2] is “inactive”.

For the compound `OC1CCCc2ccccc21` (stereo not given), the Potency entry in experiment [1], in experiment [2] and in experiment [3] was “inactive” in each case.

In the case of `CCCC[P+](C)(CCCC)CCCC`, the Potency result in experiment [1], in experiment [4] and in experiment [3] was “inactive” throughout.

Turning to `CCCCCCCCCCCC(=O)OCC(C)OC(=O)CCCCC(=O)O` (stereo not given), the results for the Potency in experiment [1] and in experiment [3] were 7.76 µM (active) and 8.71 µM (active), respectively. Besides, in experiment [2], the Potency entry is “inactive”.

As to `O=C1OC2(c3ccc(O)cc3Oc3cc(O)ccc32)c2ccc(N=C=S)cc21`, the Potency in experiment [1] was 72.3 µM (active). Moreover, the Potency entry in experiment [2] and in experiment [3] was “inactive” each time.

Regarding `CN1CCCCC1CCN1c2ccccc2Sc2ccc(S(C)=O)cc21` (stereo not given), the Potency result in experiment [1], in experiment [4] and in experiment [3] was “inactive” in each case.

For the compound `CC(C)Cn1cnc2c(N)nc3ccccc3c21`, the figures for the activity change, negative = inhibition in experiment [1], in experiment [2] and in experiment [3] were -3.29% [at 23.6 µM], -8.33% [at 15.8 µM] and 54.2% [at 23.6 µM], respectively.

`Cc1c(C)c2c(c(C)c1OC(=O)c1cccnc1)CC[C@@](C)(CCC[C@H](C)CCC[C@H](C)CCCC(C)C)O2`: the Potency result in experiment [1], in experiment [2] and in experiment [3] was “inactive” each time.

Regarding `COc1cccc(OC)c1C(=O)O`, the Potency result in experiment [1] and in experiment [2] was “inactive” each time.

`CCOC(=O)NNc1ccc(N(CC)CC(C)O)nn1` (stereo not given): the Potency result in experiment [1], in experiment [4] and in experiment [3] was “inactive” each time.

Take `CCOC(=O)c1ccc(C2CCC(NC[C@H](O)COc3ccc(O)c(NS(C)(=O)=O)c3)CC2)cc1` (stereo not given in full): in experiment [1], the Potency was 5.84 µM (active). Besides, the Potency entry in experiment [4] and in experiment [3] was “inactive” throughout.

Consider `CC(C)(C)c1ccc(C(O)CCCN2CCC(C(O)(c3ccccc3)c3ccccc3)CC2)cc1` (stereo not given), for which, in experiment [4], the Potency result was “inactive”.

For `O=C(O)c1cc(N=Nc2ccc([N+](=O)[O-])cc2)ccc1O`, in experiment [1], the Potency was 34.9 µM (active). The Potency entry in experiment [2] was “inactive”.

As to `CC(=O)[C@H]1CC[C@H]2[C@@H]3CCC4=CC(=O)CC[C@]4(C)[C@H]3CC[C@]12C`, the Potency was 22.3 µM (active) and 25.2 µM (active) in experiment [1]; 31.7 µM (active) in experiment [4]. The Potency entry in experiment [3] is “inactive”.

Take `COC(C)=O`: the Potency entry in experiment [1] and in experiment [2] was “inactive” throughout.

Consider `O=C1c2ccccc2C(=O)N1SC1CCCCC1`, for which the Potency in experiment [1] is 3.99 µM (active) and 7.1 µM (active); in experiment [4], 35.5 µM (active) and 35.6 µM (active). Moreover, in experiment [3], the Potency result is “inactive”.

Take `CC1(C)CCC[C@]2(C)[C@H]3CCO[C@]3(C)CC[C@@H]12`: the Potency result in experiment [1], in experiment [4], in experiment [2] and in experiment [3] was “inactive” in each case.

With `CN(C)CCN1CCN(c2cccc(Cl)c2)C1=O`, the Potency result in experiment [1] and in experiment [2] was “inactive” in each case.

Take `CCOc1ccc2ccccc2c1C(=O)N[C@@H]1C(=O)N2[C@@H]1SC(C)(C)[C@@H]2C(=O)O`: the Potency entry in experiment [1], in experiment [2] and in experiment [3] was “inactive” each time.

Consider `CC1(C)CC(O)CC(C)(C)N1`, for which the Potency result in experiment [1], in experiment [2] and in experiment [3] was “inactive” throughout.

In the case of `CC1(C)[C@@H](O)CC[C@]2(C)[C@H]3C(=O)C=C4[C@@H]5C[C@@](C)(C(=O)O)CC[C@]5(C)CC[C@@]4(C)[C@]3(C)CC[C@@H]12`, the Potency entry in experiment [1], in experiment [4] and in experiment [3] was “inactive” each time.

Regarding `Fc1ccc(C(c2ccc(F)cc2)N2CCNCC2)cc1`, the Potency entry in experiment [1], in experiment [4] and in experiment [3] was “inactive” throughout.

As for `CC(C)CCOC(=O)/C=C/c1ccccc1`, the Potency in experiment [1] is 40.1 µM (active); in experiment [4] it was 22.5 µM (active). In addition, the Potency entry in experiment [3] was “inactive”.

Turning to `Cc1ccc(C)cc1`, the Potency result in experiment [1], in experiment [2] and in experiment [3] was “inactive” each time.

As for `CCCCCCCCCCCCCCCC[N+](C)(C)CC`, the Potency result in experiment [4] is “inactive”.

Turning to `Cc1ccc(N/N=c2\c(=O)cc/c(=N\Nc3ccc(S(=O)(=O)O)cc3)c2=O)c(C)c1`, in experiment [1], the Potency is 35.6 µM (active). In addition, the Potency entry in experiment [2] and in experiment [3] was “inactive” throughout.

Regarding `c1ccsc1`, the Potency result in experiment [1], in experiment [4], in experiment [2] and in experiment [3] was “inactive” in each case.

`CN1CCN2c3ccccc3Cc3ccccc3C2C1` (stereo not given): the Potency result in experiment [1] and in experiment [3] was “inactive” throughout.

Take `FC(F)(F)c1cccc(Cl)c1`: the Potency entry in experiment [4], in experiment [2] and in experiment [3] was “inactive” throughout.

Consider `C=CC(=O)Nc1cc2c(Nc3ccc(F)c(Cl)c3)ncnc2cc1OCCCN1CCOCC1`, for which the Potency entry in experiment [4] and in experiment [2] was “inactive” throughout.

With `OC1CCC(C2CCCCC2)CC1` (stereo not given), the Potency in experiment [4] is 35.6 µM (active). Moreover, in experiment [2], the Potency result was “inactive”.

For the compound `O=S(=O)(O)c1ccccc1/C=C/c1ccc(-c2ccc(/C=C/c3ccccc3S(=O)(=O)O)cc2)cc1`, the Potency result in experiment [4], in experiment [2] and in experiment [3] was “inactive” throughout.

As for `COc1ccc(NC(=O)CC(C)=O)cc1`, the Potency in experiment [4] was 25.2 µM (active). Further, the Potency entry in experiment [2] and in experiment [3] was “inactive” throughout.

On to `CNc1ccc([N+](=O)[O-])cc1`, for which the Potency in experiment [4] was 35.7 µM (active). Further, the Potency entry in experiment [2] and in experiment [3] was “inactive” each time.

Regarding `CC(C)CCCCCOC(=O)CCS`, the Potency in experiment [4] was 39.9 µM (active). In experiment [2], the Potency entry was “inactive”.

In the case of `CC(N=C(NC#N)Nc1ccncc1)C(C)(C)C` (stereo not given), the Potency result in experiment [4] and in experiment [2] was “inactive” each time.

As for `OC12N=C(c3ccccc3)SC1Cc1cc(Cl)ccc12` (stereo not given), the Potency in experiment [4] was 1.78 µM (active); in experiment [3], 31.7 µM (active). Further, the Potency entry in experiment [2] was “inactive”.
